Assay outcomes (PubChem)
HPGD block – HPGD (human) dehydrogenase inhibition. Potency, µM, usual class: inhibitors. purified HPGD, NADH fluorescence kinetic, PGE2 substrate. AID 894. P15428. actives 4.3% (n = 150,000)
Target sequence (P15428 whole entry, looked up): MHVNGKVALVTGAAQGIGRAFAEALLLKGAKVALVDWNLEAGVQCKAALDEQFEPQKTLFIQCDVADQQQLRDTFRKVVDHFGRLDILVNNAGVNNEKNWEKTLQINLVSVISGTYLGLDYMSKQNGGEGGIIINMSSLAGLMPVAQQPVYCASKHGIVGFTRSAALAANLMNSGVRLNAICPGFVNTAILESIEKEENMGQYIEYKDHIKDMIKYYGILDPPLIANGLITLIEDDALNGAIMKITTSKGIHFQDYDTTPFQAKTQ
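NADH formation kinetics: reaction with 30 uM PGE2 and 1 mM NAD+ (final), 20 nM enzyme, Tris-HCl pH 8 with Tween 20, after 15 min compound preincubation at room temperature. Fluorescence change, last versus first of five reads.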
ALDH1A1 block – blocks purified human ALDH1A1 activity; P00352; Purified ALDH1A1, NADH fluorescence, propionaldehyde substrate; Potency, µM (series often up to 75.3 µM), usual class: inhibitors; actives 7.3% (n = 220,000); AID 1030
PNC inhibitor – blocks assembly of the perinucleolar compartment; actives 3.1% (n = 140,000); AID 2417; PC3M PTB-GFP, PNC prevalence imaging, 16 h; hits give low values; activity change (PNC), negative = inhibition, % at 10 µM;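 active = readout at or below -70, meaning at least 70% loss of cells showing the perinucleolar compartment, a nuclear body marking cancer cells; inconclusive = readout between -30 and a set limit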
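Compounds are pinned in duplicate onto adhered PC3M cells stably expressing GFP-tagged PTB and incubated 16 h at 37 C. Cells are then fixed, nuclei stained with Hoechst, and PNC-positive cells counted.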
HPGD inh cf – confirmation of human HPGD inhibitors. shares compounds with HPGD block. recombinant HPGD, NADH fluorescence, PGE2 substrate. Potency, µM (titrated, usually from 57.1 µM), actives largely listed as inhibitors. actives 90% (n = 90). AID 2429; calls by dose curve
Hits are given with their value; . = inactive; ? = inconclusive; / = no result shown; [ ] = remark or other dose. Sampled rows, rich in hits. Any-hit rate of the full collection: about 11%. Unless noted, calls come from the whole dose curve; as a rule, active = well fitted inhibition curve with a large enough effect (not every such curve was filed as active); inconclusive = small, poorly fitted or top-dose-only effect, or another doubt; inactive = no such curve, though single readings can be large or run the other way.

SMILES	HPGD block	ALDH1A1 block	PNC inhibitor	HPGD inh cf
O=C(CCc1ccc(S(=O)(=O)N2CCOCC2)cc1)Nc1nc(COc2ccccc2)cs1	.	.	?	/
CCN(CC)CC#CC(C)OCOCC#CCOC (configuration not stated)	.	.	.	/
Cc1oc(-c2cccc(Cl)c2)nc1CSc1nc2c(c(=O)[nH]1)CCC2	0.56µM	.	.	1.3µM
O=C(CSc1nc2ncc(Br)cc2[nH]1)c1cccc([N+](=O)[O-])c1	7.94µM	?	.	2.24µM
CC1CCN(C(=O)CCc2ccc(Oc3cc([N+](=O)[O-])cc([N+](=O)[O-])c3)cc2)CC1	1µM	?	.	0.891µM
Cc1ccc(NC(=O)C(C)NC(=O)OCc2ccccc2)cc1C (configuration not stated)	/	.	/	/
CC1CCCC(C)N1C(=O)COC(=O)C(Cc1ccccc1)NC(=O)c1cccs1 (configuration not stated)	.	.	.	/
Cc1cccc2nc(CSc3ccccc3C(=O)O)cn12	/	.	.	/
Fc1ccccc1CSc1nc2ncc(Br)cc2[nH]1	0.794µM	.	.	0.631µM
C=CCN1CC2(c3ccccc3)CN(CC=C)CC(c3ccccc3)(C1)C2=O	/	.	/	/
O=C(c1ccc(N2CCCC2=O)cc1)N1CCCCCC1	0.224µM	?	.	0.282µM
O=C(CCc1ccc(Oc2cc([N+](=O)[O-])cc([N+](=O)[O-])c2)cc1)NC1CCCC1	15.8µM	.	.	5.01µM
Cc1oc(-c2cccc(Cl)c2)nc1CN(C)C1CCOC1 (configuration not stated)	/	.	/	/
O=C(COC(=O)CCC(=O)c1cccs1)NCc1ccccc1	/	.	/	/
O=C(c1ccc(COc2ccccc2Br)cc1)N1CCCCC1	0.0447µM	?	.	0.0891µM
CCCN(CCC)C(=O)CSc1nc2ccccc2c(=O)n1C1CCCC1	.	.	?	/
CCOC(=O)N/N=C1\CCS(=O)(=O)c2ccc(Cl)cc21	/	.	/	/
O=C(Nc1ccc(C(=O)N2CCCCC2)cc1)c1ccc(Br)cc1	0.631µM	14.1µM	.	0.355µM
Cc1cc(OC(F)F)ccc1NC(=O)Nc1ccc([N+](=O)[O-])cc1	.	.	?	/
CC(=O)c1ccc(NC(=O)C(C)OC(=O)COc2ccc(C#N)cc2)cc1 (configuration not stated)	/	.	.	/
COc1cc(NC(=O)CCN2CCN(c3ccccc3F)CC2)cc(OC)c1	.	.	.	/
COc1ccccc1C(=O)Nc1ccc(C(=O)N2CCCC2)cc1	1.41µM	.	?	1µM
Cc1ccc(CCNC(=O)C2CCC(CNc3c(N4CCC(C)CC4)c(=O)c3=O)CC2)cc1 (configuration not stated)	?	.	.	14.1µM
Cc1ccc(N(CC(N)=O)C2SC(=O)NC2=O)cc1 (configuration not stated)	.	?	?	/
COCCNC(=O)C1CCC(Cn2c(=S)[nH]c3ccccc3c2=O)CC1 (configuration not stated)	1.78µM	.	.	1.12µM
SMILES	HPGD block	ALDH1A1 block	PNC inhibitor	HPGD inh cf
CCOC(=O)C1CCN(C(=O)c2ccc3c(c2)OCO3)CC1	.	.	.	/
c1ccc(-n2nnc(-c3cccnc3)n2)cc1	/	.	/	/
COc1cccc(OCCNC(=O)Nc2cc(F)c(F)cc2Cl)c1	/	.	/	/
CC(=O)[C@H]1CC[C@@H]2[C@H]3CC=C4C[C@@H](O)CC[C@]4(C)[C@H]3CC[C@]12C	.	.	/	/
CC1=CC(C)(C)n2c(O)c(N=NC(N)=S)c3cccc1c32	.	?	?	/
CN(C)C(=O)c1ccc(-c2nc(Nc3ccncc3)c3ccccc3n2)cc1	0.159µM	.	/	0.112µM
O=C(c1ccc(S(=O)(=O)N2CCCCC2)cc1)N1CCCc2ccccc21	.	?	.	/
C[N+](C)(C)CC(=O)N/N=C\c1c(O)ccc2ccccc12	.	.[13.5 µM]	/	/
O=C(NNC(=O)c1cc(-c2ccccc2)n(-c2ccccc2)n1)c1cccc([N+](=O)[O-])c1	.	.	.	/
COc1ccccc1NC(=O)c1sc2nc(Cc3ccccc3)cc(C(F)(F)F)c2c1N	.	.	.	.
Cc1cccc(C)c1NC(=O)CN1C(=O)S/C(=C\c2cccn2-c2cccc(C(=O)O)c2)C1=O	.	.	.	/
CCOC(=O)N1c2ccccc2Sc2ccccc21	/	.	/	/
COc1ccc(/C(N)=N/OC(=O)CCCN2C(=O)c3ccccc3C2=O)cc1OC	/	.	/	/
COc1cc(C(=O)O)c2ccccc2n1	/	.	/	/
O=C(NCCc1ccccc1)C1CCC(CNc2c(N3CCCCC3)c(=O)c2=O)CC1 (configuration not stated)	6.31µM	.	.	6.31µM
CC1CCCN(C(=O)c2sc3cc([N+](=O)[O-])ccc3c2Cl)C1 (configuration not stated)	0.447µM	5.62µM	.	0.501µM
C[C@@H]1CC2C3CCC4=CC(=O)C=CC4(C)[C@@]3(F)[C@@H](O)CC2(C)[C@@]1(O)C(=O)CO (some centres not stated)	.	.	/	/
Cn1c(C(=O)NC2CC2)cc2c(=O)n(C)c3ccccc3c21	.	.	.	/
CC(C)C(=O)NC(=S)NCC(=O)c1ccccc1	.	?	.	/
C/C(CC(=O)NCC(C)C)=N\NC(=O)COc1cc(C)c(Br)cc1Br	.	?	.	/
Cn1cnnc1SCC(=O)NN(c1ccccc1)c1ccccc1	.	.	.	/
Cc1ccccc1C(=O)N1CCc2ccccc2C1	0.631µM	?	.	2.51µM
c1ccc2[nH]c(-c3cscn3)nc2c1	.	.	.	/
O=C(c1sc2cc([N+](=O)[O-])ccc2c1Cl)N1CCCCC1	1.12µM	?	.	0.562µM
CC1CCN(c2c(NCC3CCC(C(=O)NCCc4ccccc4)CC3)c(=O)c2=O)CC1 (configuration not stated)	6.31µM	.	?	6.31µM
SMILES	HPGD block	ALDH1A1 block	PNC inhibitor	HPGD inh cf
C[N+](C)(C)CC[N+]1(C)Cc2c(Cl)c(Cl)c(Cl)c(Cl)c2C1	.	.	/	/
Cc1cccc(NC(=O)c2csnn2)n1	/	.	/	/
Cc1cc(Nc2ccccc2Br)n2nc(C)nc2n1	?	.	.	/
COc1ccc(C2C(C#N)=C(N)Nc3onc(C(C)(C)C)c32)c(OC)c1 (configuration not stated)	.	.	?	/
O=C(CSc1n[nH]c(-c2ccccc2)n1)Nc1ncc(Br)cc1Br	0.794µM	.	.	1.41µM
C[C@@H](N)/C(N)=N/O	.	.[13.5 µM]	/	/
CCCCC(=O)Nc1cccc(NC(=O)c2cccc([N+](=O)[O-])c2)c1	/	.	/	/
COc1ccc(S(=O)(=O)Nc2cc(Sc3ncn[nH]3)c(O)c3ccccc23)cc1	1.1µM	?	.	0.35µM
Cc1ncc([N+](=O)[O-])n1Cc1ccc(Br)cc1	/	.	/	/
O=C1ON=C(c2ccccc2)/C1=C/c1ccc(-c2ccccc2[N+](=O)[O-])o1	1.58µM	10µM	.	0.447µM
